phage Ecoli inh = E. coli growth loss with phage present; growth absorbance; inhibition, % at 11.9 µM; actives 0.26% (n = 360,000); AID 651602; in the data active means inhibition above about 11%
E coli growth-1 = blocks Escherichia coli growth | actives 0.21% (n = 330,000) | AID 1053175 | OD600, 23 h; stronger effect = lower value | OD600 absorbance (concentration not given with the values);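 active means OD600 absorbance below the run mean of sample wells minus 3.6 SD, in any replicate, cut at about 0.56 in these data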
AddAB inh = less growth of phage-infected E. coli with AddAB | inhibition, % at 11.9 µM | E. coli expressing H. pylori AddAB, absorbance growth | actives 0.29% (n = 330,000); in the data active means inhibition above about 12%;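 further: 0% = vehicle wells of infected cells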
E coli growth-2 = bacterial growth inhibition, counter-screen for AddAB inhibitors. E. coli V3065 growth, OD600 absorbance, 18 h. AID 449728. actives 0.27% (n = 330,000). inhibition, % at 11.9 µM;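 active means inhibition above the campaign's mean inhibition across all tested compounds plus 3 SD, cut at about 9.9% in these data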;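 further: uninfected addAB+ strain grown without phage in ampicillin broth; 0% = DMSO wells and 100% = ciprofloxacin 0.95 µg/ml wells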
Tat export inh = E. coli Tat transport inhibition; actives 0.036% (n = 340,000); E. coli MC4100 TorA-mCherry Tat export, fluorescence; inhibition, % at 10 µM; AID 488895;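 active means mean replicate inhibition at least 50% and at least half of replicates individually reaching 50%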;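 further: exported cargo escapes ClpAP degradation while cytoplasmic cargo is degraded and loses fluorescence; 0% = median of neutral control wells and 100% = median of NaSCN control wells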
RecBCD conf = confirmation: growth loss of phage-infected RecBCD+ E. coli (RecBCD inhibitor screen) | AID 651982 | inhibition, % at 11.9 µM | actives 45% (n = 890) | shares compounds with phage Ecoli inh | E. coli V66 + T4 2- phage, growth OD;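 active means mean inhibition over triplicates exceeding the hit threshold derived in the original primary screen, cut at about 11% in these data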
Ecoli viability = counter-screen for RecBCD inhibitors: inhibitors of bacterial viability; shares compounds with phage Ecoli inh; E. coli viability, absorbance (OD) growth; inhibition, % at 11.9 µM; actives 29% (n = 890); AID 651983; in the data active means inhibition above about 20%;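 further: E. coli strain V66 grown with compound alone and no phage infection; 0% = bacteria with DMSO vehicle only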
AddAB phage OD = growth loss of phage-infected AddAB E. coli, RecBCD counter-screen; inhibition, % at 11.9 µM; E. coli expressing H. pylori AddAB + T4 phage, OD growth; gene 2 mutant T4, recBCD-deleted host; AID 651984; shares compounds with phage Ecoli inh; actives 45% (n = 890);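 active means mean inhibition above the solvent-only control wells' mean plus 3 SD, cut at about 22% in these data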;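 further: higher means less bacterial growth from phage killing when AddAB is blocked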
The depositor's hits bear a star; / = no result given. The list is not random: actives were taken first. Their share in the collection is about 0.5%.

SMILES	phage Ecoli inh	E coli growth-1	AddAB inh	E coli growth-2	Tat export inh	RecBCD conf	Ecoli viability	AddAB phage OD
O=[N+]([O-])c1ccc(N/N=C/c2ccc(O)c(O)c2O)c(S(=O)(=O)N2CCOCC2)c1	11*	/	/	/	5	9	10	11
CC1(C(=O)Nc2ccc(F)cc2F)CCN1C(=O)Cc1ccc(Cl)cc1Cl (configuration not stated)	0	/	/	/	/	/	/	/
Cc1ccc(S(=O)(=O)Nc2nccs2)cc1[N+](=O)[O-]	3	0.66	3	1	-4	/	/	/
C/C(=N\Nc1ccc([N+](=O)[O-])cc1)c1ccc(C#N)cc1	2	/	3	2	-1	/	/	/
O=C(C(=O)c1cc(Br)ccc1O)c1cc(Br)ccc1O	13*	0.17*	/	/	-9	13*	17	16
O=C(NNC(=O)c1cc(Cl)ccc1O)c1ccc(NS(=O)(=O)c2cccs2)cc1	11*	0.67	5	2	-20	3	3	2
Nc1nc(N)c2cc(CNc3ccc(Cl)c(Cl)c3)ccc2n1	58*	/	/	/	/	41*	36*	73*
Cc1ccc(NC(=O)c2cc(S(=O)(=O)N3CCOCC3)cn2C)cc1F	29*	0.72	2	1	-10	-3	-3	-8
CC(=NNc1nc2ccccc2o1)c1ncccn1	30*	/	/	/	-17	29*	36*	20
O=C(Cn1c(=O)oc2cc(S(=O)(=O)N3CCCCCC3)ccc21)NC1CCCCCCC1	2	0.79	-2	-1	-15	/	/	/
Nc1ncnc2c1ncn2C1O[C@H](CO)[C@@H](O)[C@@H]1O (some centres not stated)	1	/	-1	-2	-5	/	/	/
CCOC(=O)c1ccccc1NC(=O)c1n[nH]c(=O)c2ccccc12	2	0.71	1	2	-5	/	/	/
CN(c1ccccc1)S(=O)(=O)c1cccc(C(=O)Nc2ncn[nH]2)c1	1	0.74	2	1	-6	/	/	/
O=C(C1=C(c2ccccc2)C(=O)c2ccccc2C1=O)c1ccccc1	11*	0.66	/	/	0	-4	-3	5
COC(=O)C(=Cc1c(OC)cc(OC)cc1OC)C(=O)c1ccc2c(c1)OCO2	/	0.68	/	/	/	/	/	/
O=C(N/N=C/c1cc2c3c(c1O)CCCN3CCC2)c1ccccc1O	25*	/	/	/	-6	10	14	14
O=[N+]([O-])c1ccc(NC(=S)NCCc2ccc(Cl)cc2)cc1	13*	0.58	11	11*	-19	3	5	9
O=C(Nc1cccc(Cl)c1)Nc1nnc(-c2ccncc2)s1	13*	0.59	12	8	0	7	9	2
CCN(CC)c1ccc(/C=N/Nc2nc3ccccc3[nH]2)c(O)c1	15*	/	-1	2	-7	8	13	16
O=C(C1=C(O)C(=O)N(CC2CCCO2)C1c1ccccc1[N+](=O)[O-])c1ccco1 (configuration not stated)	-1	0.68	0	-4	0	/	/	/
C[C@@H]1CN(c2c(F)c(F)c3c(=O)c(C(=O)O)cn(C4CC4)c3c2F)C[C@H](C)N1	98*	0.067*	/	/	68*	103*	105*	104*
CCCCOC1NC(=O)NC(=O)C1(F)C(=O)OCC (configuration not stated)	6	/	/	/	/	/	/	/
Oc1cccc2ccc(Nc3ccccn3)nc12	12*	0.62	12	18*	-15	6	9	5
CSC(=S)N/N=C/c1ccc(Br)cc1	8	/	5	5	-5	/	/	/
COc1cc2cc(C(C)(C)O)oc(=O)c2cc1OC	1	0.7	2	0	-8	/	/	/
Cc1cc(-c2ccc(C(=O)O)s2)cnc1N	5	0.7	0	0	5	/	/	/
COc1ccc(N2C(=O)C3CCCN3C2c2cccc(Br)c2)cc1 (configuration not stated)	1	0.78	3	-2	1	/	/	/
CC(=O)OCC1=C(C(=O)O)N2C(=O)C(NC(=O)c3ccc(F)cc3)C2SC1 (configuration not stated)	2	0.68	0	0	-3	/	/	/
